Laboratory results as given in PMC5540273 (PLoS ONE, 2017).

How the values were obtained:
Conditions in all cases: concentration: 1 μM,replicates: in singlicate; n = 1
MTOR = system: MTOR
MUSK = system: MUSK
MYLK2 = system: MYLK2
MYLK4 = system: MYLK4
MYLK = system: MYLK
MYO3A = system: MYO3A
MYO3B = system: MYO3B
NDR1 = system: T1, NDR1
T1 construct: gene STK38

NDR2 = system: NDR2
NEK10 = system: NEK10
NEK11 = system: NEK11
NEK1 = system: NEK1
NEK2 = system: NEK2
NEK3 = system: NEK3
NEK4 = system: NEK4
NEK5 = system: NEK5
NEK6 = system: NEK6
NEK7 = system: NEK7
NEK9 = system: NEK9
NIK = system: T2, NIK
T2 construct: gene MAP3K14
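Further: KINOMEscan kinase panel screen.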

SMILES | %Inh (MTOR) | %Inh (MUSK) | %Inh (MYLK2) | %Inh (MYLK4) | %Inh (MYLK) | %Inh (MYO3A) | %Inh (MYO3B) | %Inh (NDR1) | %Inh (NDR2) | %Inh (NEK10) | %Inh (NEK11) | %Inh (NEK1) | %Inh (NEK2) | %Inh (NEK3) | %Inh (NEK4) | %Inh (NEK5) | %Inh (NEK6) | %Inh (NEK7) | %Inh (NEK9) | %Inh (NIK)
Cc1cc(C(=O)Nc2ccc(Oc3ccc4nc(NC(=O)C5CC5)cn4n3)cc2)nn1-c1ccccc1 | 9% | 59% | 0% | 5% | 9% | 0% | 21% | 8% | 3% | 0% | 0% | 1% | 10% | 0% | 0% | 0% | 10% | 0% | 0% | 0%
C[C@@H](Oc1cc(-c2cnn(C3CCNCC3)c2)cnc1N)c1c(Cl)ccc(F)c1Cl | 2% | 75% | 20% | 30% | 21% | 0% | 0% | 19% | 6% | 60% | 0% | 0% | 0% | 24% | 20% | 0% | 14% | 35% | 26% | 0%
Cl.Cl.NC[C@H](Cc1ccc(C(F)(F)F)cc1)NC(=O)c1cc(Br)c(-c2ccnc3[nH]ccc23)s1 [GSK1487252] | 11% | 0% | 25% | 45% | 55% | 2% | 9% | 93.3% | 41% | 16% | 0% | 15% | 0% | 23% | 4% | 4% | 0% | 0% | 3% | 0%
O=C(NCCNc1ccnc(NCc2ccc(F)cc2)n1)c1cc2ccccc2s1 [GSK1379944] | 1% | 5% | 0% | 1% | 14% | 0% | 0% | 0% | 0% | 0% | 0% | 0% | 4% | 11% | 19% | 85% | 0% | 0% | 0% | 0%
Cc1cc2cn[nH]c2cc1-c1cccc2c(N)c(C(N)=O)nnc12 | 3% | 0% | 0% | 10% | 71% | 14% | 0% | 85% | 0% | 86% | 27% | 0% | 12% | 33% | 18% | 2% | 17% | 0% | 15% | 40%
C[C@@H]1CCN(C(=O)CC#N)C[C@@H]1N(C)c1ncnc2[nH]ccc12 | 51% | 11% | 6% | 4% | 0% | 8% | 0% | 0% | 12% | 0% | 0% | 0% | 19% | 23% | 0% | 0% | 0% | 9% | 0% | 0%
CC(C)Nc1cc(-c2ccc3c(N)n[nH]c3c2)nc(N)n1 [GSK2221681] | 9% | 0% | 23% | 37% | 18% | 0% | 0% | 10% | 0% | 13% | 0% | 0% | 0% | 1% | 7% | 4% | 0% | 0% | 1% | 0%
O=C(NCCCN1CCOC1=O)c1cnc(NCc2cc(Cl)ccc2Cl)nc1NC1CCCC1 | 19% | 11% | 0% | 6% | 14% | 0% | 16% | 31% | 0% | 13% | 0% | 0% | 7% | 31% | 0% | 0% | 7% | 22% | 0% | 16%
Nc1nc(Nc2ccccc2)cc(-c2ccc3c(N)n[nH]c3c2)n1 [GSK2225749] | 13% | 4% | 51% | 16% | 0% | 0% | 0% | 0% | 0% | 0% | 11% | 0% | 14% | 0% | 5% | 0% | 0% | 0% | 11% | 20%
